What was measured:
Experiment in all cases: DAPPL (digital affinity profiling via proximity ligation, sequencing); 10 mM Tris-HCl pH 7.5, 50 mM NaCl, 1 mM DTT, 4% glycerol, room temperature, 30 min; GST-TFs on glutathione beads, 16-mer random dsDNA library, 0.1% formaldehyde crosslink after washing; high values mean tight binding
[1] = biological target: T1, FLI1 (Homo sapiens, UniProt Q01543 1-452); settings: protein: recombinant; tags: N-terminal GST; dsDNA, one strand shown
T1 sequence: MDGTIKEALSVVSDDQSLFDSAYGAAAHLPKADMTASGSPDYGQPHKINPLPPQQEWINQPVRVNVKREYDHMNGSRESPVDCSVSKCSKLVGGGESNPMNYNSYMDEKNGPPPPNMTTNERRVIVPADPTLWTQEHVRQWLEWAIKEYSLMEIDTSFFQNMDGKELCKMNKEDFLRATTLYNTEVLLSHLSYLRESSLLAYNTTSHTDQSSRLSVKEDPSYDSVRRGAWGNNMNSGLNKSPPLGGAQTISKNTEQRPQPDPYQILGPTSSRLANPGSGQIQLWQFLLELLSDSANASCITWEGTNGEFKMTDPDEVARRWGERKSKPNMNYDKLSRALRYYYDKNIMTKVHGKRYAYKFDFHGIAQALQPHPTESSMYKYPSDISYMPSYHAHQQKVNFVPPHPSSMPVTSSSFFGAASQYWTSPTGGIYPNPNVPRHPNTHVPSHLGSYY
Method in brief: (§1)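 GST fusions of human transcription factors were expressed in yeast and captured with glutathione beads. Once given DNA barcodes and pooled alongside a tag-only sample, they were incubated for 30 min at room temperature with 200 nmole of a random double-stranded 16-mer DNA library in Tris/NaCl/DTT/glycerol buffer, then washed, crosslinked (0.1% formaldehyde), proximity-ligated, PCR-amplified and sequenced on an Illumina NextSeq500. The binding signal of each hexamer is its read frequency for a factor divided by its frequency for the tag-only sample.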

[2] = biological target: T2, ELK1 (Homo sapiens, UniProt P19419 1-428); settings: protein: recombinant; tags: N-terminal GST; dsDNA, one strand shown
T2 sequence: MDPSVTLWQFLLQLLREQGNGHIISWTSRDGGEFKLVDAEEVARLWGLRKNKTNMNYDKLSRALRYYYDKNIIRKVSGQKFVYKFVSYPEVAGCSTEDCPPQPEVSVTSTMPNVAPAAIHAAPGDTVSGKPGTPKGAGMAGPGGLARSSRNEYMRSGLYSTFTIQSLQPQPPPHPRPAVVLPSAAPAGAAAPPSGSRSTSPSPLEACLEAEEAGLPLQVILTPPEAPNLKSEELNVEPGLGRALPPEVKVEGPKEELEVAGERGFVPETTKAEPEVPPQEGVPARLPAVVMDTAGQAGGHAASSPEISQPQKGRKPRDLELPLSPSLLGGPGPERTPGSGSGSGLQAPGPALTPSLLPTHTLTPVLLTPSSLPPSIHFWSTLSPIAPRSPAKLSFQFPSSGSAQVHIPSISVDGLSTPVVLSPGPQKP
Method in brief: as §1

[3] = biological target: T3, GABPA (Homo sapiens, UniProt Q06546 1-454); settings: protein: recombinant; tags: N-terminal GST; dsDNA, one strand shown
T3 sequence: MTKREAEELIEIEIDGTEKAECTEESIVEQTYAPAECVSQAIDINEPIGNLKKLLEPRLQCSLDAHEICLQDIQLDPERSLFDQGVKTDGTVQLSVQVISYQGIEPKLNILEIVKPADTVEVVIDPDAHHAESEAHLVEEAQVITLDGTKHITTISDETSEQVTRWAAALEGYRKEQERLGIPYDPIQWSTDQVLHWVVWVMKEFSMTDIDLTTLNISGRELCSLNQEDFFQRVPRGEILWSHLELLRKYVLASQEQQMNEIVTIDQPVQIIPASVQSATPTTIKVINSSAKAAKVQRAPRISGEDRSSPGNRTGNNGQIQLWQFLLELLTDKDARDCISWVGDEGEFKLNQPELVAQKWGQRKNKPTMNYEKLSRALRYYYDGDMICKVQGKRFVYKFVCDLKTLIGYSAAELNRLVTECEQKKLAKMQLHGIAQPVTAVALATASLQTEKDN
Method in brief: as §1

[4] = biological target: T4, ERG (Homo sapiens, UniProt P11308 1-479); settings: protein: recombinant; tags: N-terminal GST; dsDNA, one strand shown
T4 sequence: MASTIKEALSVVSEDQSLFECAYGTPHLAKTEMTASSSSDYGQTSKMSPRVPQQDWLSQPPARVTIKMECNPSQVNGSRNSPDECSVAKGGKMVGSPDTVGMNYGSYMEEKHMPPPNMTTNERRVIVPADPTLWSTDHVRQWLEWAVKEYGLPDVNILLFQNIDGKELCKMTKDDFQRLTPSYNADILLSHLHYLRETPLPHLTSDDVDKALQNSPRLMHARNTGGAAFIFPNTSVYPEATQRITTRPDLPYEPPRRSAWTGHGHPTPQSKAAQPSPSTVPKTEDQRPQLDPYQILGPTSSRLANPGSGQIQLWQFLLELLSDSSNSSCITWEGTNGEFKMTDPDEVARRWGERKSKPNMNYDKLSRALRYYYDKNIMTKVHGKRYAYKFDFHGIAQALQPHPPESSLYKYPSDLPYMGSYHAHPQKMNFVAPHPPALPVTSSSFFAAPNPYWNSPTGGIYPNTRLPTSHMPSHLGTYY
Method in brief: as §1

[5] = biological target: ELF1 (Homo sapiens, UniProt P32519 1-619); settings: protein: recombinant; tags: N-terminal GST; dsDNA, one strand shown
ELF1, sequence (P32519 whole entry): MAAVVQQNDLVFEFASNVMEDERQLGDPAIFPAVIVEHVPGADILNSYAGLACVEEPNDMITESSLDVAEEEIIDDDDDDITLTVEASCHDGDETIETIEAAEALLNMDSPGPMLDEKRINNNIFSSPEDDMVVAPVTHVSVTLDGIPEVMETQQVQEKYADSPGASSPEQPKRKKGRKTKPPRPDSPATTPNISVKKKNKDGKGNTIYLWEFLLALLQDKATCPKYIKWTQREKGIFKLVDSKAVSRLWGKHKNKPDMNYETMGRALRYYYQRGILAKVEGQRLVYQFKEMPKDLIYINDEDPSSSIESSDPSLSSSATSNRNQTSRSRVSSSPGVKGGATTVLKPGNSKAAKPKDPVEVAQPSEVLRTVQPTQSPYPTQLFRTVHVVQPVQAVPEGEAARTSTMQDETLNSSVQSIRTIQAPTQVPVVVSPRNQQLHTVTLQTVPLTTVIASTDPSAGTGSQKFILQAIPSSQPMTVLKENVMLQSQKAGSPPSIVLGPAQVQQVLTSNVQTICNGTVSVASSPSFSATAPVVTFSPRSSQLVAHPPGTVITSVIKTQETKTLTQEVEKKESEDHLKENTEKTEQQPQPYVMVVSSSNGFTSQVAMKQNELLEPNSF
Method in brief: as §1

[6] = biological target: T5, EHF (Homo sapiens, UniProt Q9NZC4 1-300); settings: protein: recombinant; tags: N-terminal GST; dsDNA, one strand shown
T5 sequence: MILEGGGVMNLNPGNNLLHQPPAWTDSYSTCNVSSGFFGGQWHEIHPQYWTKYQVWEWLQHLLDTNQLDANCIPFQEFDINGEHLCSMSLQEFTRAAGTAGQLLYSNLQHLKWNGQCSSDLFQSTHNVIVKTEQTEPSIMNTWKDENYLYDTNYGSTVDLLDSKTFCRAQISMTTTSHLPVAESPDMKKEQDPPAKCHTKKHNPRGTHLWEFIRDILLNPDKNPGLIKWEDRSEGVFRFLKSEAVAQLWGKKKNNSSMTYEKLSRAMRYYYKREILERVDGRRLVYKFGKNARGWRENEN
Method in brief: as §1

[7] = biological target: SPI1 (Homo sapiens, UniProt P17947 1-270); settings: protein: recombinant; tags: N-terminal GST; dsDNA, one strand shown
Method in brief: as §1

[8] = biological target: SPIB (Homo sapiens, UniProt Q01892 1-262); settings: protein: recombinant; tags: N-terminal GST; dsDNA, one strand shown
SPIB, sequence (Q01892 whole entry): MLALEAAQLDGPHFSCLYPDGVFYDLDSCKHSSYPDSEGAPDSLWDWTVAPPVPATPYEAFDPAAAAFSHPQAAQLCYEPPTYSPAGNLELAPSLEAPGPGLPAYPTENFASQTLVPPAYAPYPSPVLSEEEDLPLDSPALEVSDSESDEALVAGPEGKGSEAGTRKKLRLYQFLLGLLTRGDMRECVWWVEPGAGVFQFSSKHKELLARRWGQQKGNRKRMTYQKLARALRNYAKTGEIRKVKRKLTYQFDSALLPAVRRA
Method in brief: as §1

[9] = biological target: T6, ELK3 (Homo sapiens, UniProt P41970 1-407); settings: protein: recombinant; tags: N-terminal GST; dsDNA, one strand shown
T6 sequence: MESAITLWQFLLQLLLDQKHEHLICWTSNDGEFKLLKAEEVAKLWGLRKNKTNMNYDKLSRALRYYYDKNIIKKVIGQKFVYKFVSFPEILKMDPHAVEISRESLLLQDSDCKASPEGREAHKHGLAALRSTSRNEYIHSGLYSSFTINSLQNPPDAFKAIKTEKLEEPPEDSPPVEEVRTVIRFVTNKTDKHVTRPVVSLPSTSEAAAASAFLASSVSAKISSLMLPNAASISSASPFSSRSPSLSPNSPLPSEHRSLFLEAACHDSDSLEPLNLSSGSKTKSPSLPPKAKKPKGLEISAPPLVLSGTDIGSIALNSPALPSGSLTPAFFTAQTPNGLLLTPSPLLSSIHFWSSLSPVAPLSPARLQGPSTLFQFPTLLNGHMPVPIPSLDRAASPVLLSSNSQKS
Method in brief: as §1

[10] = biological target: T7, FEV (Homo sapiens, UniProt Q99581 1-238); settings: protein: recombinant; tags: N-terminal GST; dsDNA, one strand shown
T7 sequence: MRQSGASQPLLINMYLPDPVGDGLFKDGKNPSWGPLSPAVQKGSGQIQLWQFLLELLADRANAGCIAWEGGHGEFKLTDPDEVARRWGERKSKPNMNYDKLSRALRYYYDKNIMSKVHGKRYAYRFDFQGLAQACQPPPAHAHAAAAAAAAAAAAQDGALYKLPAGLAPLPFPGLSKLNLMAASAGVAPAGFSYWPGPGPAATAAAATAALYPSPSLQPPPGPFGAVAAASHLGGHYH
Method in brief: as §1

[11] = biological target: ETV5 (Homo sapiens, UniProt P41161 1-510); settings: protein: recombinant; tags: N-terminal GST; dsDNA, one strand shown
ETV5, sequence (P41161 whole entry): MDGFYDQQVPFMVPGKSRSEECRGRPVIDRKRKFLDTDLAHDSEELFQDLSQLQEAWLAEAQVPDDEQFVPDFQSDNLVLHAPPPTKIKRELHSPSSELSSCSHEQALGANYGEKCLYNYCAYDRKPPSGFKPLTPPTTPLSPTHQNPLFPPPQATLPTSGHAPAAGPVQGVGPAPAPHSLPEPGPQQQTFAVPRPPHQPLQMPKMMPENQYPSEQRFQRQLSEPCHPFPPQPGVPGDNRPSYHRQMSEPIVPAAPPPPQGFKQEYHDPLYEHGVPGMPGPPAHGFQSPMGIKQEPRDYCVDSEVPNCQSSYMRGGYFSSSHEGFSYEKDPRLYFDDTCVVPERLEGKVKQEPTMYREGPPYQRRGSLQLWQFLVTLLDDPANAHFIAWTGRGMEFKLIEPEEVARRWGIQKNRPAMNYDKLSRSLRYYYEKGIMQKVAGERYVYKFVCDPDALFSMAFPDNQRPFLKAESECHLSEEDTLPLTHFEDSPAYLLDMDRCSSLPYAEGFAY
Method in brief: as §1

[12] = biological target: HSF1 (Homo sapiens, UniProt Q00613 1-529); settings: protein: recombinant; tags: N-terminal GST; chain copies: 3; dsDNA, one strand shown
HSF1, sequence (Q00613 whole entry): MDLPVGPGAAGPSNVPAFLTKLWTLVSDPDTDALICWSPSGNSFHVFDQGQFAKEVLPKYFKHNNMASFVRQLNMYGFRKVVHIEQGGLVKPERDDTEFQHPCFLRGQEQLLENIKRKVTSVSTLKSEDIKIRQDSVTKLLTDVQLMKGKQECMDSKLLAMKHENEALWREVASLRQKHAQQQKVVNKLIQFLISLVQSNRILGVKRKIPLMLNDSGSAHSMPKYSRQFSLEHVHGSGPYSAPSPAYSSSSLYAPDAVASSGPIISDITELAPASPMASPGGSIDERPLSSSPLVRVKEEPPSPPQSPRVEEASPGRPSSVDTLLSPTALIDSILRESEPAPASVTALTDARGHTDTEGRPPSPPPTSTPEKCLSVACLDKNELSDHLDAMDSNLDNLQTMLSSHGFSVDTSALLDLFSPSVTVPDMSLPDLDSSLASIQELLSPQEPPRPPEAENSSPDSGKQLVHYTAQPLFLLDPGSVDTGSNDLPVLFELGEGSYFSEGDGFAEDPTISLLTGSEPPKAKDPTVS
Method in brief: as §1

[13] = biological target: T8, SPIC (Homo sapiens, UniProt Q8N5J4 1-248); settings: protein: recombinant; tags: N-terminal GST; dsDNA, one strand shown
T8 sequence: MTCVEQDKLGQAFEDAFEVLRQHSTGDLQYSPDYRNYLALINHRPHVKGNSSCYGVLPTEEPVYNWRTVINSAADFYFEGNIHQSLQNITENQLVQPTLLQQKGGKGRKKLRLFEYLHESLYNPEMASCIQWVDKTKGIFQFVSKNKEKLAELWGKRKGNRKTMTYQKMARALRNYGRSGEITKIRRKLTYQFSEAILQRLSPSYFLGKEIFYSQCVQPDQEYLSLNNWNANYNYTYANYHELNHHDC
Method in brief: as §1

[14] = biological target: ELF4 (Homo sapiens, UniProt Q99607 1-663); settings: protein: recombinant; tags: N-terminal GST; dsDNA, one strand shown
ELF4, sequence (Q99607 whole entry): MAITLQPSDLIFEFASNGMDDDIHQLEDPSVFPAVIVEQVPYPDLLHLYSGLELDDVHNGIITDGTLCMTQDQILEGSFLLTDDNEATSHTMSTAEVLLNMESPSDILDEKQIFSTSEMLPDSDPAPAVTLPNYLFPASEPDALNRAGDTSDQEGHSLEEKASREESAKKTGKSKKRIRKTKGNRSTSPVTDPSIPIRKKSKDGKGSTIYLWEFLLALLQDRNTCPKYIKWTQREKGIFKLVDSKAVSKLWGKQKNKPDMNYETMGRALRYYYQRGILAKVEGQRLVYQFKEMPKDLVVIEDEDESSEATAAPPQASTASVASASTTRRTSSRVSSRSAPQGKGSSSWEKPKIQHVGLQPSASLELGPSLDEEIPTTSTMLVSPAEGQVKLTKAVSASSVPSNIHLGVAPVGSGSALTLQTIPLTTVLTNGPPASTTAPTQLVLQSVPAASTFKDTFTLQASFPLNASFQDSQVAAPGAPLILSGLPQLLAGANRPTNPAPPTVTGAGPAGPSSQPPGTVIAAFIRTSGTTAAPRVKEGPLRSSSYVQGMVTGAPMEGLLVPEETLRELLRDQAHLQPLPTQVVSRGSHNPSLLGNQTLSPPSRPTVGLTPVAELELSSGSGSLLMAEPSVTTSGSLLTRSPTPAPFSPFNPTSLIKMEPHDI
Method in brief: as §1

[15] = biological target: T9, ELK4 (Homo sapiens, UniProt P28324-2 1-405); settings: protein: recombinant; tags: N-terminal GST; dsDNA, one strand shown
T9 sequence: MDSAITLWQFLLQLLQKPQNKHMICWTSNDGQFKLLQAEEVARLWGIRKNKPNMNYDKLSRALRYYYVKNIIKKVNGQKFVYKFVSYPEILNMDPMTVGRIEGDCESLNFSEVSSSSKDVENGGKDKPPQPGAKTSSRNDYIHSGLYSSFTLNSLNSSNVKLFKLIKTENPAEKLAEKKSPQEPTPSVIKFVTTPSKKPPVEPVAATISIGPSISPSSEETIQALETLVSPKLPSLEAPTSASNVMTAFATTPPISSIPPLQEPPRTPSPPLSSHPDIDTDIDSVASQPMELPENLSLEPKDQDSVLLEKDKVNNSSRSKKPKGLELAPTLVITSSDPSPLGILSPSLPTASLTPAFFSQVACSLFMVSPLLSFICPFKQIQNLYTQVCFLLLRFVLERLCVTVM
Method in brief: as §1

[16] = biological target: T10, ETV2 (Homo sapiens, UniProt O00321 1-342); settings: protein: recombinant; tags: N-terminal GST; dsDNA, one strand shown
T10 sequence: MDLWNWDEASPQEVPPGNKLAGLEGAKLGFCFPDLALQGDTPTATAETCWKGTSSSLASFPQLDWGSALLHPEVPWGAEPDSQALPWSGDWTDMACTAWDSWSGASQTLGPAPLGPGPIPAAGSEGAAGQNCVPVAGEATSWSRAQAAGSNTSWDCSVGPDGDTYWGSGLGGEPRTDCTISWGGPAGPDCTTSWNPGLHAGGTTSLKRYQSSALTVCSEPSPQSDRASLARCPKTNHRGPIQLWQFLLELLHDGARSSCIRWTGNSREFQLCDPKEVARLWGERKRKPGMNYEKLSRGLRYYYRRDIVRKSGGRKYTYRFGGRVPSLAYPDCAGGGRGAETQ
Method in brief: as §1

[17] = biological target: T11, ELF3 (Homo sapiens, UniProt P78545 1-371); settings: protein: recombinant; tags: N-terminal GST; dsDNA, one strand shown
T11 sequence: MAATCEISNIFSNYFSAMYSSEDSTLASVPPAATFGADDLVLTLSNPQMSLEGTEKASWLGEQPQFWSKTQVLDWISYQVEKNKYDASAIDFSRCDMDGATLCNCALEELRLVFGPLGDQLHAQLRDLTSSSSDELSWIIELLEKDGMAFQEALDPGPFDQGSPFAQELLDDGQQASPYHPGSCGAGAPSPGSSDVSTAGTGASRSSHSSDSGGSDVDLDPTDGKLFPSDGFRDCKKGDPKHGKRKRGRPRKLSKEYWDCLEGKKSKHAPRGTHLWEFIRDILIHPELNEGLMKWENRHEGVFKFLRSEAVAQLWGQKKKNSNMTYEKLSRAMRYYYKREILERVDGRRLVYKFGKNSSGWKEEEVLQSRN
Method in brief: as §1

[18] = biological target: ETV1 (Homo sapiens, UniProt P50549 1-477); settings: protein: recombinant; tags: N-terminal GST; dsDNA, one strand shown
ETV1, sequence (P50549 whole entry): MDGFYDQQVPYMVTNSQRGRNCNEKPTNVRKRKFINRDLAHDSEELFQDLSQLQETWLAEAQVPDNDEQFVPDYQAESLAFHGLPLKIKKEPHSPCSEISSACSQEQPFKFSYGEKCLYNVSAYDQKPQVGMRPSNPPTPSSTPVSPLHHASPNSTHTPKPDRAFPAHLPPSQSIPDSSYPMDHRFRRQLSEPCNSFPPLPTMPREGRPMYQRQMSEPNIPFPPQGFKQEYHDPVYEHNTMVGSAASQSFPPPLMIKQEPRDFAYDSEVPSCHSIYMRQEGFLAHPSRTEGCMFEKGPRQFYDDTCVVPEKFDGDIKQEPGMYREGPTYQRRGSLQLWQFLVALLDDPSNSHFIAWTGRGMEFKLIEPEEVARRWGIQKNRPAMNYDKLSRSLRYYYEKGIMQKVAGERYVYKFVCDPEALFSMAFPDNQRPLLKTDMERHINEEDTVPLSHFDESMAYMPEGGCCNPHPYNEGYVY
Method in brief: as §1

CCATTC
binding signal [1]: 1.22 fold enrichment (6-mer frequency, TF over GST control)
binding signal [2]: 1.09 fold enrichment (6-mer frequency, TF over GST control)
binding signal [3]: 1.1 fold enrichment (6-mer frequency, TF over GST control)
binding signal [4]: 1.2 fold enrichment (6-mer frequency, TF over GST control)
binding signal [5]: 1.17 fold enrichment (6-mer frequency, TF over GST control)
binding signal [6]: 1.07 fold enrichment (6-mer frequency, TF over GST control)
binding signal [7]: 1.16 fold enrichment (6-mer frequency, TF over GST control)
binding signal [8]: 1.09 fold enrichment (6-mer frequency, TF over GST control)
binding signal [9]: 1.29 fold enrichment (6-mer frequency, TF over GST control)
binding signal [10]: 1.06 fold enrichment (6-mer frequency, TF over GST control)
binding signal [11]: 1.11 fold enrichment (6-mer frequency, TF over GST control)
binding signal [12]: 1.15 fold enrichment (6-mer frequency, TF over GST control)
binding signal [13]: 1.14 fold enrichment (6-mer frequency, TF over GST control)
binding signal [14]: 1.18 fold enrichment (6-mer frequency, TF over GST control)
binding signal [15]: 1.22 fold enrichment (6-mer frequency, TF over GST control)
binding signal [16]: 1.25 fold enrichment (6-mer frequency, TF over GST control)
binding signal [17]: 1.05 fold enrichment (6-mer frequency, TF over GST control)
binding signal [18]: 1.14 fold enrichment (6-mer frequency, TF over GST control)

Source: article PMC7862700, “An all-to-all approach to the identification of sequence-specific readers for epigenetic DNA modifications on cytosine”
